System: VDR:RXRa (NR concentration 270 nM, RXRa partner concentration 90 nM)
Experiment: PBM binding z-score (relative to random genomic background probes); higher = stronger binding; sequences stand for … in GC…GCGATTGACAGCGTAGAATGAAGG
Protocol: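 Protein-binding microarray (Agilent 4x180K custom design, double-stranded 60-nt probes: 5' GC cap, 34-nt variable region, 24-nt constant primer region; full probe sequence given). Purified or IVT nuclear receptor:RXRα heterodimers (3:1 NR:RXRα, mostly 270:90 nM) or homodimers were incubated for 1 h in PBS with 2% milk and no ligand, then detected with Alexa488 antibodies. Fluorescence from o1-orientation probes (~5 replicates averaged) was converted to z-scores against 500 random hg19 background probes. Variable regions are seed direct-repeat (DR0–DR5) sites, all their single-nucleotide variants and half-site ablations.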

| Sequence | PBM binding z-score |
| --- | --- |
| TCTCGGAGGACATGAAGGTCAGAGCTTTCCAGAG | 1.77 |
| GGAACGAGGGCATTCGAGTTGATCGCATGGCGAT | 3.61 |
| AGAAGGAGGTTATACGTAGATCAGGGAAGAAAGT | 0.711 |
| TCTGCTAGGTCAGCGATGGTCAGCTAATCTGCTA | 0.126 |
| CGTCCAAGGTCAGAGAGGACAGTGAATGCCGAGT | 5.85 |
| TAGCGTAGGTCATGGGCCAGTATACCACGCGAAC | 2.24 |
| ATCGAAAGGTCGACGAGCTGAGTATACACCGTTT | 2.15 |
| TCTGCTACGTCAGTTGGTCAGCTAACGAGCTGCC | -0.996 |
| TTACCAAGGTGAAGGTCGTTGTTCCCTCTGTAGA | 1.26 |
| CGAACTAGGTCATTCAGGACAGTGAATACATTGA | 4.46 |
| TGAATGAGGTTAAAGATCAGGTAACGTGGCGTCG | 1.92 |
| TCTAGTTGGTCAAGGAGGTCACACACGACGGGTA | 5.23 |
| TCTCGGAGGAAACGAAGGTCAGAGCTTTCCAGAG | 0.66 |
| CCTAGCAGGCCAAGGTCACTCAAGCATTTCGCTT | 2.88 |
| AATACAGGGTCAACGTAGGCCAGAGTACGCACAG | 5.06 |
| ACAGACAGGTGATGAAGCTAACTCAGGCTATCAT | -0.278 |
| ATCGAAAGGTCGGAGGTGAGTATACCCACCCGAA | 1.75 |
| CCAGACAGGTGAGAAGGTAACACAGCCTCGATTA | 0.086 |
| ATATGTAGATTACATCCGGGTCATTCAGGCTATG | 3.34 |
| GCATATAGGTAATACAAGGTAAAAGTCCGATTGT | 0.085 |

| Sequence | PBM binding z-score |
| --- | --- |
| ACAGACAGGTGAGTGAAGGTAATTCAGCTGGACG | -0.394 |
| TCTCGGAGGACACGAAGGTCAGTGCTTTCCAGAG | 2.08 |
| CCTTACGGGTCACTGACAGGGTATAGCATTTGGA | 3.15 |
| TCATATAGGTGAACAGGTGAAAGTCCGTAAGTTA | 1.19 |
| ACTAGTTGGGCAGCTGAGGTCACACACAATTCGG | 3.72 |
| TAGACTAGGTCATTGGGCCAGTATAGTACGCATC | 1.93 |
| CCGACTGGGGCATAAGGTCACCATAAGCCAGCCC | 3.15 |
| CATACAGGGTCAGCTAGGCCCGAGTAGGGACGGC | 2.63 |
| CCAGTCAGGTGAAAGGTAACTCAGTCTGGTACGC | 0.52 |
| CAAACTGGGTCAAGAGGTCAAAGTCCGCTTCCCG | 6.19 |
| CCGCGGAGGACAGAAGGTCAGAGCTGTCCGCTTT | 0.646 |
| ACCGACAGGTGATGAAGGTAACTCAGGCTATCAT | -0.148 |
| GCTATTAGTGGAAAGGGCAACCGAATGATTCTCG | 0.104 |
| TCTATTAGTTGATGGGCAACCGACGAGTCCGTTT | 0.542 |
| CCCAGCAGGCCAGGGTCACTCAAGCATTTCGCTT | 2.42 |
| AATACAGGGTCACTAGGCCACAGTAGGTACGAAT | 4.27 |
| GGAACGAGGGAATTCGAGTTGATAGCATGGCGAT | -0.217 |
| TCTAGTTGGTCACGCAGGTCACACACGACGGGTA | 4.01 |
| TCTTGTAGATCAAGCTGGTTAAGAAAGCCTGAGT | 0.112 |
| TCCTATAGGTAAAGGTGAAAGTCGAACGATATGA | 0.86 |
